# Test results published in PubChem BioAssay AID651595 (National Center for Advancing Translational Sciences (NCATS), 2012).
# The campaign covered roughly 1,100 compounds. Fewer than 10 were called active. Another 6% or so got no clear call; they are omitted. These entries were drawn from the full list. Values without a mark were called inactive. Calls follow the shape of the dose curve; as a rule, active = well fitted cell-killing curve with a large enough effect; inconclusive = small, poorly fitted or top-dose-only effect; inactive = flat fitted curve, though single readings scatter.
# Assay: qHTS of Nrf2 Activators: Hit Validation in Cytotox Assay;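 also: compound exposure lasted 24 hours before the ATP readout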; as to activity change, negative = cytotoxicity: 0% is about no effect
# Conditions: Cell viability counter-screen for Nrf2 activator hits; series mostly up to 46.1 µM; activity change, negative = cytotoxicity: at the top concentration
# Source text: Many diseases have some form of oxidative stress injury and ties to inflammation, causing a host of problems for the patient. The antioxidant response element (ARE) plays an important role in alleviating the harmful effects of oxidative stress. The antioxidant response element (ARE) is a transcriptional regulatory element involved in the activation of genes coding for a number of antioxidant proteins and detoxifying enzymes. These enzymes work in concert to protect tissues from oxidative insults and chemical toxicities in human hepatocytes and immune cells. The protective effects of ARE activation are primarily triggered through Nrf2 (NF-E2-related factor) binding to and activating AREs. It is known that Nrf2 controls the production of over 250 antioxidant and detoxification proteins (Hu et al., 2006), thereby protecting tissues by increasing cellular antioxidant content and suppressing inflammatory signaling pathways. The transcription factor Nrf2 is a central link between oxidative chemicals, such as phenolic antioxidants and electrophilic compounds, and the activation of ARE. Nrf2 levels are constitutively low as a consequence of its interaction with Keap1, which targets its degradation (Zipper and Mulcahy, 2002). Electrophiles react with key cysteine residues in Keap1, releasing Nrf2 and allowing its translocation to the nucleus. Once within the nucleus, Nrf2 complexes with coactivators such as p300, and binds to the AREs to induce gene transcription of cytoprotective enzymes, resulting in the prevention of toxicity. Activation of Nrf2 protects tissues by increasing cellular antioxidant content and suppressing inflammatory signaling pathways. Identifying novel and potent Nrf2 activators by using the AREc32 cell line to detect ARE activation by small molecules will lead to the identification and development of probes to study protective pathways in multiple tissues. These specific probes are essential to study the ARE pathway, and eventually to determine whether this pathway does activate genes that could protect against a host of diseases, including cardiovascular diseases, obesity, diabetes, Alzheimer's, and Parkinson's disease.
# This project's aim is to identify novel and potent Nrf2 activators by using the AREc32 cell line to detect ARE activation by small molecules, which will lead to the identification and development of probes to study the ARE pathway. Cytotoxic compounds are flagged as active, and inactivity is desired in this assay.
# NIH Chemical Genomics Center [NCGC]
# NIH Molecular Libraries Probe Centers Network [MLPCN]
# Assay Submitter (PI): Curtis Klaassen, University of Kansas Medical Center
# Cell viability after compound treatment was measured using a luciferase-coupled ATP quantitation assay (CellTiter-Glo, Promega) in AREc32_fluc cells. The change of intracellular ATP content indicates the number of metabolically competent cells after compound treatment. AREc32_fluc cells were harvested from T225 flask and resuspended in phenol red free OPTI-MEM medium with 5% FBS. Then 5 microL of 200,000 cells/ml resuspended cells was dispensed into each well of white, solid bottom, 1536-well tissue culture-treated plates using a Multidrop Combi dispenser. After overnight culture at 37 degrees C with 5% CO2, a total of 23 nL of compounds at 7 selected concentrations from the cherry pick or positive control (40 uM stock of CDDO-IM and 2 mM of tBHQ) in DMSO was transferred to each well of the assay plate using a pintool (Kalypsys, San Diego, CA), and the plates were further incubated at 37 degrees C with 5% CO2 for 24 hours. After that, 4 microL of CellTilter-GloTM luminescent substrate mix (Promega) was added to each well. The plate was incubated at room temperature for 30 minutes. The plates were measured on a ViewLux plate reader (PerkinElmer) with clear filter.
# Potency is read from the fitted curve at half-maximal effect.
SMILES,"activity change, negative = cytotoxicity [%]",Potency
CC(C)c1ccc(NC(=O)c2sccc2-n2cccc2)cc1,-13.6,
CCc1c(C)sc(NC(=O)c2ccco2)c1C#N,12.1,
Cc1nn2c(-c3ccco3)nnc2c2ccccc12,6.15,
Cc1ccc(O)c(NC(=O)c2cccc(NC(=O)c3ccco3)c2)c1,2.1,
Nc1nonc1N/N=C/c1c(O)ccc2ccccc12,8.84,
O=C(Nc1nc(=O)c2ccccc2s1)c1ccccc1,-18.4,
O=c1[nH]c(/C=C/c2ccccc2[N+](=O)[O-])nc2ccccc12,0.48,
Cc1ccc(-c2nc3cccnc3s2)cc1NC(=O)c1ccco1,-5.81,
Cc1ccc(-c2nc(NCc3ccco3)c3ccccc3n2)cc1,-1.85,
O=C(Nc1cc(-c2nc3ncccc3o2)ccc1Cl)c1ccco1,11,
O=C1C(Cl)=C(Nc2ccccc2)C(=O)c2ccccc21,,16.4 µM (active)
COc1ccccc1NC(=O)/C=C\c1ccco1,2.45,
O=C(Oc1cccc(-c2cnc3ccccc3n2)c1)c1ccco1,-1.91,
Cc1cccc(NC(=O)Nc2ccccc2[N+](=O)[O-])n1,5.2,
N#C/C(=C(/O)c1ccc(Br)s1)c1nc2ccccc2[nH]1,-1.87,
CC(=O)c1sc2nc(-c3cccs3)cc(C(F)(F)F)c2c1N,-2.42,
N#C/C(=C(/O)c1ccco1)c1nc2ccccc2[nH]1,-1.76,
O=[N+]([O-])c1ccc(NN=Cc2ccco2)nc1,10.9,
O=C1COc2ccc(C(=O)COC(=O)/C=C/c3ccco3)cc2N1,-0.414,
O=C(Nc1cccc([N+](=O)[O-])c1)c1[nH]ncc1Cl,-11.2,
O=C(CSc1ccc(-c2ccco2)nn1)N1CCCCCC1,0.45,
C=C(NC(=O)C(=C)NC(=O)c1csc(C2=NC3c4csc(n4)C4NC(=O)c5csc(n5)C(C(C)(O)C(C)O)NC(=O)C5CSC(=N5)/C(=C/C)NC(=O)C(C(C)O)NC(=O)c5csc(n5)C3(CC2)NC(=O)C(C)NC(=O)C(=C)NC(=O)C(=C)NC(=O)C(C(C)C)NC2C=Cc3c(C(C)O)cc(nc3C2O)C(=O)OC4C)n1)C(N)=O (configuration not stated),-14.5,
Clc1ccccc1C=NNc1ccccn1,0.451,
O=C(Nc1nnc(-c2cccs2)s1)c1cccc(F)c1,7.96,
Cc1ccc(-c2cc(C(F)(F)F)c(C#N)c(SCCC#N)n2)o1,6.99,
CCOC(=O)c1ccccc1N/C=C/C(=O)c1ccccc1,1.71,

SMILES,"activity change, negative = cytotoxicity [%]",Potency
Cc1nn2c(-c3ccccc3)nnc2c2ccccc12,2.1,
COc1ccc(C(C#N)=C2C=CC(=NO)C=C2)cc1,-1.04,
CN(C)CCN(C(=O)/C=C/c1cccs1)c1nc2ccc(F)cc2s1,-13.7,
N/C(=N\OC(=O)c1cc(Cl)ccc1Cl)c1cccnc1,-4.62,
CC(=O)Nc1ccc(N=Nc2ccccc2)cc1[N+](=O)[O-],-3.62,
O=C1Nc2ccccc2SC1=Cc1ccccc1,1.37,
Cn1c(SCC(=O)N/N=C/C=C\c2ccco2)nc2ccccc21,2.39,
Cc1ccc(Cn2c(/C=C/c3ccco3)nc3ccccc32)cc1,-21.8,
Cc1cc(C)c2c(N)c(C(=O)c3ccc(Br)cc3)oc2n1,-19.8,
Clc1nc2sccn2c1/C=N/n1cnc2ccccc21,6.23,
O=c1nc2c(-c3ccccc3F)n[nH]n2c2ccccc12,-3.43,
COc1ccc(-c2nnc3c4ccccc4c(C)nn23)cc1,4.5,
CC(=NNc1ccc2ccccc2n1)c1ccccc1O,-19.7,
Cn1c(/N=C(\N)c2ccccc2)nc2ccccc21,-3.63,
O=c1oc2ccc(Cl)cc2nc1/C=C(\O)c1cccs1,-4.12,
O=[N+]([O-])c1ccc(Cl)cc1N/N=C/c1ccncc1,6.03,
CCN(C(=O)Cn1nnc2sc(-c3ccccc3)cc2c1=O)c1cccc(C)c1,-9.78,
O=C1C(Cl)=C(N2CCN(c3ccccc3[N+](=O)[O-])CC2)C(=O)c2ccccc21,,18.4 µM (active)
O=C(Nc1ccccc1)N1CCn2c1nc1ccccc12,2.76,
Cc1ccccc1NC(=O)/C(C#N)=C/c1ccsc1,0.178,
O=C(Nc1ccccc1C(=O)NCCc1ccccc1)c1ccco1,5.2,
Brc1cc(Br)c2nc(-c3cccs3)ccc2c1,5.71,
CC(C)C(=O)Nc1nnc(-c2ccco2)s1,6.12,
CCOC(=O)c1c(NC(=O)/C=C/c2ccc(C)o2)sc(C)c1C,4.84,
COC(=O)c1ccc2nc(-c3ccc(F)cc3)c(CC3CCCCC3)n2c1,-1.86,
Cc1ccc(C)c(/C=N/Nc2ccccn2)c1,9.8,

SMILES,"activity change, negative = cytotoxicity [%]",Potency
Cc1nn(-c2ccc3ccccc3c2)c(=O)c2ccccc12,4.52,
c1ccc(C2=Nn3c(nnc3-c3ccco3)SC2)cc1,6.11,
O=C(/C=C/Nc1ccc(F)c(Cl)c1)c1ccco1,-0.863,
CC1(C)CC[C@]2(C(=O)n3ccnc3)CC[C@]3(C)[C@H](C(=O)C=C4[C@@]5(C)C=C(C#N)C(=O)C(C)(C)[C@@H]5CC[C@]43C)[C@@H]2C1,,8.2 µM (active)
O=C(NC(=S)Nc1ccccc1O)c1ccccc1Cl,8.07,
C/C(=N/NC(=O)CNC(=O)/C=C/c1ccco1)c1ccc(Cl)cc1,-4.27,
Clc1ccc(C=Cc2ccccn2)cc1,1.25,
O=[N+]([O-])c1ccc(/C=N/Nc2ccc3ccccc3c2)o1,-19.5,
COc1ccc(Cl)cc1NC(=O)C1COc2ccccc2O1 (configuration not stated),4.89,
COc1ccc2oc3cc(Cl)ccc3c(=O)c2c1,-1.78,
S=c1nc(-c2ccccc2)[nH]c2ccc(Br)cc12,8.86,
Brc1ccc(-c2csc(N/N=C/c3ccco3)n2)cc1,8.79,
O=c1[nH]c(SCc2cccc([N+](=O)[O-])c2)nc2[nH]ncc12,0.58,
CC(=O)c1ccccc1NC(=O)COC(=O)/C=C/c1ccc(C)o1,11.2,
O=C(Nc1cc2nn(-c3ccccc3)nc2cc1Cl)c1ccco1,5.66,
NC(=O)c1oc2ccccc2c1NC(=O)c1ccccc1,1.78,
O=C(NC(=S)Nc1cnc2ccccc2c1)c1ccccc1,-0.119,
COc1ccc(Cl)cc1C(=O)O/N=C(\N)c1ccccn1,-3.19,
COc1ccc(OC)c(C=C2CCc3ccccc3C2=O)c1,1.45,
c1ccc(-c2cnc(-c3ccccc3)nn2)cc1,-0.44,
N#C/C(=C\c1ccccc1)c1ccccn1,-2.49,
NC(=S)NN=C1CSSC1,-21.6,
O=c1oc2ccccc2nc1/C=C(\O)c1ccc(Br)cc1,-1.91,
O=C(NCC1CCCO1)c1ccc([N+](=O)[O-])o1 (configuration not stated),-12.8,
O=C(Nc1nccc(-c2cccs2)n1)c1cccs1,-1.81,
